hNpr1 antagonist: Natriuretic polypeptide receptor (hNpr1) antagonism - Primary qHTS; Atrial natriuretic peptide receptor 1 (Homo sapiens), P16066; HEK293 hNpr1 GloSensor cGMP, ANP-stimulated luminescence; Potency, µM (highest dose often 46.3 µM), hits mostly inhibitors; 76,000 tested, 1.6% active; calls by dose curve; also: nearly all actives have a fitted effect of over 60% in size
Target sequence (P16066 whole entry, looked up): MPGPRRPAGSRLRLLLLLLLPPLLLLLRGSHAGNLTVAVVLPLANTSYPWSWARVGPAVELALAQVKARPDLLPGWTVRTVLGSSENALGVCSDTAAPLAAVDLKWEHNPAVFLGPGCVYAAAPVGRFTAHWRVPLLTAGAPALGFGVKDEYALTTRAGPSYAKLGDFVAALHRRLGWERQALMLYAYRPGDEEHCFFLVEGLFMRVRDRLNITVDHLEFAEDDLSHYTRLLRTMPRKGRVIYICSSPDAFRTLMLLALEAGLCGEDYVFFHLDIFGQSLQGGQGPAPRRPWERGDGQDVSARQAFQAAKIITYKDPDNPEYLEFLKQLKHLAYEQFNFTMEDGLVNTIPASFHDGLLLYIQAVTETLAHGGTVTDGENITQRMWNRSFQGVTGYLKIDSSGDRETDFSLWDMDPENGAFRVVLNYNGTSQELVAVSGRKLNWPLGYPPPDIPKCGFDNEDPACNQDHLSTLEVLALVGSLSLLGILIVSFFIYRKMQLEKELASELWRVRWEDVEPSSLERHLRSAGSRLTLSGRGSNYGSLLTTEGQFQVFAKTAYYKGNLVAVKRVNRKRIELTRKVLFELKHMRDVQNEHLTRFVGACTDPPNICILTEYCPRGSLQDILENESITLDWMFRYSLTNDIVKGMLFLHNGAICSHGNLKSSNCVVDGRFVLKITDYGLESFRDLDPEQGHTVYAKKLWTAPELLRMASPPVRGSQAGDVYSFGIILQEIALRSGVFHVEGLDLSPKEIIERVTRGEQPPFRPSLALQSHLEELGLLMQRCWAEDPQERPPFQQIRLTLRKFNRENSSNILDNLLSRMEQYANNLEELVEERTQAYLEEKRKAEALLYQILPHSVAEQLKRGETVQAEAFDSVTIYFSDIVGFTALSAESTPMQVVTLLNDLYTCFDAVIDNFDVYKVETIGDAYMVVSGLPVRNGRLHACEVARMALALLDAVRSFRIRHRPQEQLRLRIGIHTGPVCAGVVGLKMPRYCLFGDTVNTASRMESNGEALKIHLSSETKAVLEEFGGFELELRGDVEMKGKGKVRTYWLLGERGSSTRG
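Compound pre-incubated 30 min at room temperature on GloSensor-loaded HEK293 cells stably carrying hNpr1 and the pGS-40F cGMP biosensor. Stimulation uses hNppA at 0.1 nM final; luminescence is taken at baseline and 20 min post-agonist.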
3T3 cytotox: Cytotoxic Profiling in NIH 3T3 Cell Line of Diverse Libraries Using Quantitative High-Throughput Screening; 94,000 tested, 4.3% active; NIH 3T3 viability, CellTiter-Glo ATP luminescence, 48-72 h; Potency, µM (titrated, usually from 96.7 µM), most hits filed as inhibitors; AID 1345082, 2018; also: nearly all actives have a fitted effect of over 55% in size
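ATP-dependent luminescence (CellTiter-Glo) served as the viability signal for NIH 3T3 cells treated with compound for 48 or 72 hr at 37 °C.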
HEK293 tox: Cytotoxic Profiling in HEK 293 Cell Line of Diverse Libraries Using Quantitative High-Throughput Screening; 94,000 tested, 6.6% active; Potency, µM (doses to about 115 µM), usual class: inhibitors; HEK 293 viability, ATP luminescence (CellTiter-Glo), 48-72 h; also: nearly all actives have a fitted effect of over 60% in size
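Pintool-delivered compounds were incubated with HEK 293 cells (250 cells/well) at 37 degree Celsius for 48 or 72 hr. ATP-dependent luminescence (CellTiter-Glo) then reported remaining viable cells.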
Luciferase inh: Firefly luciferase inhibition profiling of diverse chemical library using quantitative high-throughput screening | 76,000 tested, 2.5% active | Potency, µM (top dose mostly 115 µM), hits mostly inhibitors | purified P. pyralis luciferase, luminescence, biochemical | AID 1347043, 2019; also: nearly all actives have a fitted effect of over 65% in size
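Luminescence read by CCD imaging after purified firefly luciferase (10nM final) was added to substrate buffer holding 10uM D-luciferin and 10uM ATP, pH 7.5, pre-dosed with compound.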
Npr1 antag conf: Natriuretic polypeptide receptor (hNpr1) antagonism - Confirmation; shares compounds with hNpr1 antagonist; HEK293 hNpr1 cGMP GloSensor luminescence, ANP-stimulated; Potency, µM (highest dose often 57.6 µM), hits mostly inhibitors; 1,400 tested, 76% active; AID 1347044, 2019; calls by dose curve; also: nearly all actives have a fitted effect of over 70% in size
NPR2 antag: Natriuretic polypeptide receptor (hNpr2) antagonism - Subtype selectivity assay | shares compounds with hNpr1 antagonist | HEK293 hNpr2 GloSensor cGMP luminescence, CNP-stimulated | Potency, µM (series often up to 57.6 µM), most hits filed as inhibitors | 1,400 tested, 67% active; calls by dose curve; also: nearly all actives have a fitted effect of over 70% in size
FLuc inh counter: Natriuretic polypeptide receptor (hNpr1) antagonism - Confirmation firefly luciferase (FLuc) inhibition counterscreen; purified FLuc enzyme, luminescence, Km substrate; shares compounds with hNpr1 antagonist; AID 1347047, 2019; Potency, µM (series often up to 57.6 µM), hits mostly inhibitors; 1,400 tested, 0.7% active
GloSensor cGMP: Natriuretic polypeptide receptor (hNpr1) antagonism - Counterscreen GloSensor control cell line | 1,400 tested, 69% active | shares compounds with hNpr1 antagonist | Potency, µM (top dose mostly 57.6 µM), usual class: inhibitors | HEK293 GloSensor cGMP, SNP-stimulated, luminescence; calls by dose curve; also: nearly all actives have a fitted effect of over 70% in size
Each line names hits and unclear results; the compound was inactive in the other large screens (follow-up assays come after a bar, where shown). Compounds with a hit are over-represented: about 11% of the library has one in this group of screens. Unless noted, calls follow the shape of the dose curve; as a rule, active = well fitted curve in the direction sought with a large enough effect; inconclusive = small, poorly fitted or top-dose-only effect, or another doubt; inactive = no such curve, though single readings can be large; an effect the other way counts as inactive or inconclusive.

COc1ccc(S(=O)(=O)NC[C@H]2Cn3c(-c4ccc(Cl)cc4)cnc3CO2)cc1	hNpr1 antagonist inconclusive, 3T3 cytotox 79.4µM, HEK293 tox 89.1µM | Npr1 antag conf inconclusive | NPR2 antag inconclusive | FLuc inh counter inactive | GloSensor cGMP inactive
COC(=O)C1=C(C)N=C2SC=C(CC(=O)N3CCCCC3)N2C1c1ccc(Cl)cc1 (centres undefined)	hNpr1 antagonist inconclusive, HEK293 tox inconclusive | Npr1 antag conf inconclusive | NPR2 antag inconclusive | FLuc inh counter inactive | GloSensor cGMP inactive
COc1ccc(C(=O)N2CCCN(c3cc(-c4ccccc4)[nH]n3)CC2)c(OC)c1	hNpr1 antagonist inconclusive, HEK293 tox 39.8µM | Npr1 antag conf 24.3µM | NPR2 antag inconclusive | FLuc inh counter inactive | GloSensor cGMP 24.3µM
CC(CCc1ccccc1)NC(=O)Cn1cccc1-c1nc(-c2ccc(F)cc2)no1 (centres undefined)	none
O=C(C1CCCN1c1nccc(Nc2ccccc2F)n1)N1CCCC1 (centres undefined)	none (no result: hNpr1 antagonist, Luciferase inh)
Cc1ccc([S+](=O)([O-])c2nnn3c2nc(NCc2ccncc2)c2ccccc23)cc1	none (no result: hNpr1 antagonist, Luciferase inh)
CCC1=C(C(=O)OC)C(c2ccccc2Cl)N2C(CC(=O)N(C)Cc3ccccc3)=CSC2=N1 (centres undefined)	hNpr1 antagonist inconclusive, 3T3 cytotox inconclusive, HEK293 tox inconclusive | Npr1 antag conf inconclusive | NPR2 antag inconclusive | FLuc inh counter inactive | GloSensor cGMP inconclusive
O=C(N[C@H](c1ccccn1)C1CC(O)C1)C1(c2ccc(Cl)cc2)CCC1 (some centres undefined)	hNpr1 antagonist inconclusive, HEK293 tox inconclusive | Npr1 antag conf inconclusive | NPR2 antag 19µM | FLuc inh counter inactive | GloSensor cGMP inactive
O=C(Nc1cccc2ccccc12)O[C@@H]1CO[C@H]2[C@@H]1OC[C@@H]2NC(=O)c1cccs1	hNpr1 antagonist 22µM, HEK293 tox inconclusive | Npr1 antag conf 35µM | NPR2 antag inconclusive | FLuc inh counter inactive | GloSensor cGMP 31µM
CCCc1nc(NCc2nc(Cc3cccs3)no2)c2cnn(C)c2n1	hNpr1 antagonist 13µM, 3T3 cytotox inconclusive, HEK293 tox 45µM | Npr1 antag conf 22µM | NPR2 antag 22µM | FLuc inh counter inactive | GloSensor cGMP 22µM
COc1ccc(CNC[C@H]2Cn3cc(-c4ccccc4)nc3CO2)cc1	3T3 cytotox inconclusive, HEK293 tox inconclusive
COCc1nc2nc(-c3ccccc3)c(-c3ccccc3O)cc2n1C	3T3 cytotox inconclusive
O=C(Nc1ccc(F)c(Cl)c1)C1CCc2sc(C(=O)N3CCOCC3)cc2C1 (centres undefined)	hNpr1 antagonist 8.9µM, 3T3 cytotox inconclusive, HEK293 tox 28µM | Npr1 antag conf 11µM | NPR2 antag 12µM | FLuc inh counter inactive | GloSensor cGMP 9.7µM
CN1CCN(c2cc(=O)c3ccnc(Nc4ccccn4)c3o2)CC1	3T3 cytotox inconclusive
CCC(O)C(=O)N1CCc2onc(-c3ccc(-c4ccccc4)cc3)c2C1 (centres undefined)	hNpr1 antagonist 11.2µM, 3T3 cytotox inconclusive, HEK293 tox inconclusive | Npr1 antag conf 24.3µM | NPR2 antag 24.3µM | FLuc inh counter inconclusive | GloSensor cGMP 24.3µM
O=C(Nc1cccc(-c2nnc3n2CCCC3)c1)Nc1ccccc1F	none
CN(C)CCCOCC1(C)COc2ccc(C(=O)N3CCOCC3)cc2N1 (centres undefined)	3T3 cytotox inconclusive
Cc1cccc(CNC(=O)c2nnn3cc(C)[nH]c(=O)c23)c1	none
O=C1CCN(S(=O)(=O)c2ccccc2)CCCN(C(=O)c2ccc3ccccc3n2)CCN1	none
O=C(N1CCC(c2ccccc2)CC1)C1(c2ccc(Cl)cc2)CCOCC1	3T3 cytotox inconclusive, HEK293 tox inconclusive (no result: hNpr1 antagonist, Luciferase inh) | Npr1 antag conf inconclusive | NPR2 antag inconclusive | FLuc inh counter inactive | GloSensor cGMP inactive
O=C(c1cccs1)N1CCC(N2CC(OCC3CC3)C23CCOCC3)CC1 (centres undefined)	none
COc1ccc(-c2noc(CC3CCN(C(=O)COc4cccc(C)c4)CC3)n2)cc1	hNpr1 antagonist 16µM, 3T3 cytotox inconclusive, HEK293 tox inconclusive | Npr1 antag conf 22µM | NPR2 antag 24µM | FLuc inh counter inactive | GloSensor cGMP 24µM
COc1cccc(C(=O)N2CCCC(C(=O)N3CCCC3c3nc4ccncc4[nH]3)C2)c1 (centres undefined)	none (no result: hNpr1 antagonist, Luciferase inh)
CC1=C(C(=O)OC(C)C)C(c2ccccc2C)N2C(CC(=O)NCC3CC3)=CSC2=N1 (centres undefined)	hNpr1 antagonist inconclusive, 3T3 cytotox inconclusive, HEK293 tox 10µM | Npr1 antag conf inconclusive | NPR2 antag inconclusive | FLuc inh counter inactive | GloSensor cGMP inconclusive
CN1CCOc2c(C(=O)NCCN3CCNC3=O)cc(-c3cccc4[nH]ccc34)cc21	HEK293 tox inconclusive
O=C(NCc1cccc(Cl)c1)c1cc(-c2cc(Cl)cc(Cl)c2)c2nncn2n1	none (no result: hNpr1 antagonist, Luciferase inh)
O=[S+]1([O-])NC2(CCN(Cc3ccc(OC(F)(F)F)cc3)C2)CNc2ccccc21 (centres undefined)	hNpr1 antagonist inconclusive, 3T3 cytotox inconclusive, HEK293 tox 50.1µM | Npr1 antag conf 9.68µM | NPR2 antag 12.2µM | FLuc inh counter inactive | GloSensor cGMP 10.9µM
COC(=O)c1cccc(NC(=S)N[C@H]2CO[C@H]3[C@@H]2OC[C@H]3OC(=O)Nc2cccc(C(F)(F)F)c2)c1	hNpr1 antagonist inconclusive, 3T3 cytotox inconclusive, HEK293 tox 45µM | Npr1 antag conf 27µM | NPR2 antag 22µM | FLuc inh counter inactive | GloSensor cGMP 22µM

Source: PubChem (National Center for Advancing Translational Sciences (NCATS))
